# Compound activity: PubChem, The Scripps Research Institute Molecular Screening Center
# In the library only some 3.4% were active in any assay of this set; here they are far more common.
# TEAD-YAP block: TEAD-YAP interaction inhibition; HEK-TIYL cells, TEAD-Gal4/YAP UAS-luciferase luminescence; hit rate 1.4% among 640,000; inhibition, % at 9.12 µM; in the data active = inhibition above about 32%;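 note: 0% = median of test compound wells and 100% = reference inhibitor wells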
# FBW7 act: activators of human E3 ligase FBW7; hit rate 0.13% among 650,000; normalized activity (activation), % at 26.1 µM; AlphaScreen FBW7–phospho-cyclin E peptide binding, activator screen; in the data active = normalized activity above about 1.9%;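 note: purified mutant Fbw7 with reduced substrate affinity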
# Target sequence (Q969H0 whole entry, looked up): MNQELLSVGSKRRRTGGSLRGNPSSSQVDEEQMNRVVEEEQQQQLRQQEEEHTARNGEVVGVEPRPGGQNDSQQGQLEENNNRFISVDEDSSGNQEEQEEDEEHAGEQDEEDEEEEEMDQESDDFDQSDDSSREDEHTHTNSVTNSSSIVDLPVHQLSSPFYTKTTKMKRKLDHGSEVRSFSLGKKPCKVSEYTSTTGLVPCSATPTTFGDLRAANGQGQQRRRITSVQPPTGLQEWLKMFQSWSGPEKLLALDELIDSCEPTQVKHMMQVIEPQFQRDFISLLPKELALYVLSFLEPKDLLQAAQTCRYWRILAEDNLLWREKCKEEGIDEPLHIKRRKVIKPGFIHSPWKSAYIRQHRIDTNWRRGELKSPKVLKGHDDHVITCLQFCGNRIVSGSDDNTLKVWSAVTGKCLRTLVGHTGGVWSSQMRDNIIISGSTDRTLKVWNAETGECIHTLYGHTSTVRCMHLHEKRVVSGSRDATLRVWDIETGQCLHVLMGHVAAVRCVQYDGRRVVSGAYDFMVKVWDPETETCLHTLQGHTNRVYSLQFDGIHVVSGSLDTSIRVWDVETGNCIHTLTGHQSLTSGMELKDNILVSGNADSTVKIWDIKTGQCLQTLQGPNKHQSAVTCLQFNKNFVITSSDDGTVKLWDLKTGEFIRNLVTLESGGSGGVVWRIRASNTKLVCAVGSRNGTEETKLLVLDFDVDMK
# MITF inh: human MITF inhibition, primary screen; O75030; AlphaScreen MITF homodimerization, bead proximity signal; inhibition, % at 2.6 µM; hit rate 0.91% among 650,000; in the data active = inhibition above about 50%;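 note: 0% = vehicle wells with protein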
# GPR151 activ: activators of human GPR151 | Q8TDV0 | PathHunter beta-arrestin GPR151 cells, luminescence | activation, % at 11.2 µM | hit rate 1% among 650,000 | AID 1508602; in the data active = activation above about 4.9%;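 note: 0% = median of compound wells and 100% = cells with positive control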
# MITF confirm: human MITF inhibition, confirmation; shares compounds with MITF inh; AlphaScreen MITF homodimerization, biotin/His-MITF beads; hit rate 16% among 4,700; inhibition, % at 2.6 µM;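 active = inhibition above a cutoff derived from the DMSO control wells, cut at about 28% in these data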;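 note: 0% = MITF dimer wells with DMSO only; inhibitors lower the bead chemiluminescence by keeping MITF from dimerizing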
# AS interf DR: optically interferes with AlphaScreen signal in dose response | shares compounds with MITF inh | AlphaScreen optical interference counterscreen, cell-free | IC50, µM | hit rate 6% among 480 | AID 1259373; call rule not given here
# AlphaScreen intf2: optically interferes with AlphaScreen signal | shares compounds with MITF inh | LysRS AlphaScreen counterscreen, signal interference, triplicate | inhibition, % at 2.6 µM | hit rate 7.6% among 4,700;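 active = inhibition above a cutoff derived from the DMSO control wells, cut at about 30% in these data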
# * marks the source's active call; other numbers are inactive results; / = no result given.
SMILES,TEAD-YAP block,FBW7 act,MITF inh,GPR151 activ,MITF confirm,AlphaScreen intf2,others
COc1cccc(CN2CCN(Cc3ccccc3)CC2)c1O,-9,0,-2,-1,/,/,
CC[N+](CC)=c1scc(-c2ccc([N+](=O)[O-])cc2)s1,48*,0,10,1,/,/,
CN1CCN(c2nc3nc(N)[nH]c(=O)c3[nH]2)CC1,1,0,2,0,/,/,
CCCCCC[C@H]1C(=O)O[C@H](C)[C@H](NC(=O)c2cccc(NC=O)c2O)C(=O)O[C@@H](C)[C@@H]1OC(=O)CC(C)C,50*,0,-17,0,/,/,
COc1ccc(CN2CCN(Cc3cccc(C)c3)CC2)cc1Br,0,0,70*,-1,21,8,
CC[n+]1c(/C=C/N(C)c2ccccc2)sc2ccc(OC)cc21,79*,0,10,0,/,/,
COc1ccc(CN2CCN(C(C)C)CC2)c(OC)c1,2,0,71*,0,7,16,
CCc1cc2c(s1)NC(=O)CN=C2c1ccccc1C,29,0,0,0,/,/,
COc1cccc(CN2CCN(C(=O)COc3cccc(C)c3)CC2)c1,0,0,57*,1,-4,3,
CCC(C)N1CCN(Cc2ccc(F)cc2)CC1 (stereo not given),-1,0,59*,-1,-4,2,
COc1cc(OC)c(CN2CCN(C)CC2)cc1Br,0,0,62*,1,-3,11,
CN1CCN(Cc2ccc(F)c(Br)c2)CC1,-1,1,80*,0,12,15,
Fc1ccc(CN2CCN(Cc3ccccc3Cl)CC2)cc1,-12,0,70*,0,11,30*,
COc1ccc(CN2CCN(Cc3cccc(C)c3)CC2)cc1,4,0,31,-2,/,/,
CCOc1ccc(-n2c(/C=C/c3ccc(OC)cc3)nc3ccccc3c2=O)cc1,12,0,-8,0,/,/,
O=C(O)CSc1cc(Cl)c2nonc2c1[N+](=O)[O-],13,0,87*,1,85*,21,AS interf DR=>6.6
COc1ccc(OC)c(CN2CCN(Cc3ccccc3)CC2)c1,-5,0,6,0,/,/,
CCOC(=O)C1=C(N)OC(C)=C(C(=O)OCCOC)C12C(=O)Nc1ccccc12 (stereo not given),-6,0,14,1,/,/,
C[C@H]1OC(O[C@H]2[C@@H](O)CC(O[C@H]3[C@@H](O)C[C@H](O[C@H]4CC[C@]5(C)C6CC[C@]7(C)[C@@H](C8=CC(=O)OC8)[C@@H](O)C[C@]7(O)[C@@H]6CC[C@@H]5C4)O[C@@H]3C)O[C@@H]2C)C[C@H](O)C1O (stereo not given in full),78*,0,11,3,/,/,
COc1cccc(CN2CCN(Cc3ccccc3Br)CC2)c1,-6,0,73*,-1,6,15,
CCn1c(O)c(C(c2ccccn2)c2c(O)n(CC)c(=S)[nH]c2=O)c(=O)[nH]c1=S,5,0,54*,1,20,56*,
COc1cc(/C=C2\C(=O)NC(=O)N(c3ccc([N+](=O)[O-])cc3)C2=O)ccc1OCC(=O)O,12,0,9,0,/,/,
Cc1ccccc1CN1CCN(C(=O)COc2ccccc2)CC1,-2,0,60*,2,8,9,
CC[C@@]1(O)C[C@H](O[C@H]2C[C@H](N(C)C)[C@H](O)[C@H](C)O2)c2c(cc3c(c2O)C(=O)c2c(O)ccc(O)c2C3=O)[C@H]1C(=O)OC,-9,0,17,1,/,/,
CCOC(=O)C1C2NC(=S)N(CCc3ccc(OC)c(OC)c3)C1(C)Oc1c(OC)cccc12 (stereo not given),-9,0,19,1,/,/,
SMILES,TEAD-YAP block,FBW7 act,MITF inh,GPR151 activ,MITF confirm,AlphaScreen intf2,others
CCOc1ccc(CN(CCc2ccc3c(c2)OCO3)Cc2ccccc2)cc1,-4,0,15,2,/,/,
COc1ccc(-n2c(/C=C\c3cccc(Br)c3)nc3ccccc3c2=O)cc1,-2,0,-3,0,/,/,
CC(C)N1CCN(Cc2ccc(Br)cc2)CC1,-3,0,26,1,/,/,
CN1CCN(Cc2cn3ccccc3n2)CC1,-4,0,-4,3,/,/,
CCOC(=O)C1C2NC(=S)N(c3ccccc3C)C1(C)Oc1c(OCC)cccc12 (stereo not given),8,-1,60*,-2,34*,36*,
CN(C)C1C(=O)C(C(N)=O)=C(O)C2(O)C(=O)C3=C(O)c4c(O)cccc4C(C)(O)C3CC12 (stereo not given),15,0,51*,-1,43*,3,AS interf DR=>6.5
COc1ccc(O)c(CN2CCN(Cc3cccc(Cl)c3)CC2)c1,-5,0,5,1,/,/,
CN1CCN(Cc2ccc([N+](=O)[O-])s2)CC1,-2,0,56*,3,6,12,
N#Cc1cc(NC(=O)c2ccco2)ccc1N1CC2CC(C1)c1cccc(=O)n1C2 (stereo not given),-5,2,15,3,/,/,
CC(C)N1CCN(Cc2ccccc2C(F)(F)F)CC1,6,0,61*,0,-7,-6,
Cc1ccc(-n2c(/C=C/c3ccccc3)nc3ccccc3c2=O)c(Br)c1,3,0,6,2,/,/,
CSc1ccc(CN2CCN(Cc3ccc(Cl)cc3)CC2)cc1,7,0,80*,2,11,16,
CC1(C)C(=O)C=C[C@@]2(C)C1=C(O)C(=O)[C@]1(C)C2CC[C@@]2(C)[C@H](c3ccoc3)C[C@H]3O[C@]321 (stereo not given in full),65*,0,-11,2,/,/,
COC(=O)C1=C(N)OC2=C(C(=O)CC(C)(C)C2)C12C(=O)Nc1ccccc12 (stereo not given),7,1,8,1,/,/,
Cc1ccccc1CN1CCN(Cc2ccc([N+](=O)[O-])cc2)CC1,1,0,63*,0,0,2,
Cc1cccc(CN2CCN(Cc3ccc(Cl)cc3)CC2)c1,10,0,59*,0,9,16,
O=C(CC1CN2CCC1C(c1ccccc1)C2)c1ccccc1 (stereo not given),9,0,2,3,/,/,
COc1ccc(Br)cc1CN1CCN(C(=O)COc2cccc(C)c2)CC1,5,0,58*,0,-5,-7,
Cc1ccc2[nH]c(C)c(CCNCc3ccccn3)c2c1,8,0,15,0,/,/,
COc1cc(OC)c(OC)cc1CN1CCN(C(=O)COc2ccccc2)CC1,13,1,54*,-2,7,20,
CCCN1CCC[C@@H]2Cc3nc(N)ncc3C[C@H]21,-2,0,1,-1,/,/,
O=C(Oc1c(Cl)cc(Cl)c2cccnc12)c1cc(S(=O)(=O)N2CCCCC2)ccc1Cl,8,0,17,1,/,/,
O=C(Cc1ccccc1)N1CCN(Cc2cccc(F)c2)CC1,3,0,54*,1,-2,13,
Cc1cncc2cccc(N3CCNCC3)c12,38*,0,14,-1,/,/,
CCC(C)N1CCN(Cc2ccccc2[N+](=O)[O-])CC1 (stereo not given),7,0,74*,1,13,-14,
CCOC(=O)C1=C(N)Oc2cc(O)ccc2C12C(=O)N1c3c(cccc32)C(C)CC1(C)C (stereo not given),8,0,6,0,/,/,
CN1CC=C(c2noc(CCC(=O)Nc3ccc(Cl)cc3)n2)CC1,-2,0,73*,1,68*,46*,
N#Cc1cc(-c2nc3ccccc3s2)c(=N)n2c1sc1ccccc12,2,0,2,1,/,/,
CC(=O)Oc1cc(C)cc2oc(=O)c3c(c12)CCCC3,6,1,20,1,/,/,
